“And” between values parts separate entries of the source, which are not always exact repeats. Equal values may be shown once. Where a name gives a salt, the structure may show the parent alone. Out of some 5,800 compounds screened, about 620 (11%) showed activity. This is one part of a sample in which actives are shown more often than they occur. A number with no mark means an inactive call.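 The calls were made as follows: active = score above a cut-off or among the top three wells of a plate; in these data no inactive exceeds 0.85.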
System: primary human hepatic stellate cells (donor 1)
Assay: scaled lipid accumulation score (0 = DMSO-like, 1 = nortriptyline-like); higher = stronger HSC inactivation (lipid re-accumulation), active = hit call of the paper
Conditions: 48 h
Procedure: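 Primary lipid accumulation screen in primary human hepatic stellate cell myofibroblasts (donor 1, passage 8) in 384-well plates. 100 nL of library compound was pin-transferred into 30 µL medium in duplicate, and cells were treated for 48 h. The 'Scaled' score combines distance from plate baseline, toxicity and reproducibility penalties, and is normalised to nortriptyline (positive) and DMSO (negative) controls on each plate. A hit is defined as scaled >0.85 or among the top 3 wells per plate.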

[1] = library stock concentration: 1 mM
[2] = library stock concentration: 10 mM

For `COC(=O)[C@@]1(O)C[C@H]2O[C@]1(C)n1c3ccccc3c3c4c(c5c6ccccc6n2c5c31)C(=O)NC4`, the “scaled lipid accumulation score” value (library stock concentration: 1.1 mM) was 0.142.
For `CN[C@@H]1C[C@H]2O[C@@](C)([C@@H]1OC)n1c3ccccc3c3c4c(c5c6ccccc6n2c5c31)C(=O)NC4` [staurosporine], the “scaled lipid accumulation score” value (library stock concentration: 10.7 mM) was 0.643.
For `CN[C@@H]1C[C@H]2O[C@@](C)([C@@H]1OC)n1c3ccccc3c3c4c(c5c6ccccc6n2c5c31)C(=O)NC4` [Staurosporine], the “scaled lipid accumulation score” value [1] was 0.546 (active).
For `COC(=O)N1CCN(C(=O)Cc2ccc(Cl)c(Cl)c2)C(CN2CCCC2)C1.O=C(O)/C=C/C(=O)O` (stereo not given), the “scaled lipid accumulation score” value [2] was 0.902 (active).
In the case of `O=C(Cc1ccc(Cl)c(Cl)c1)N1CCCCC1CN1CCCC1` (stereo not given), the “scaled lipid accumulation score” value [2] is reported as 0.581 and 0.566.
In the case of `COC(=O)N1CCN(C(=O)Cc2ccc(Cl)c(Cl)c2)C(CN2CCCC2)C1` (stereo not given), the “scaled lipid accumulation score” value [2] is reported as 0.05.
For `CO[C@H]1CC=C2CCN3CCC4=C(CC(=O)OC4)[C@]23C1` [Dihydro-beta-erythroidine hydrobromide], the “scaled lipid accumulation score” value [2] was no more than -0.07.
In the case of `COc1ccc2c(c1OC)C(=O)OC2C1c2cc3c(cc2CCN1C)OCO3` (single isomer, unassigned; (+)) [(+)-Hydrastine], the “scaled lipid accumulation score” value [2] is reported as no more than -0.07.
`CCCCC/C=C\C/C=C\C/C=C\C/C=C\CCCC(=O)Nc1cccc([N+](=O)[O-])c1` [Arachidonoyl m-Nitroaniline] was tested, and the “scaled lipid accumulation score” value [1] was no more than 0.
With `CN(C)C(=O)C(CCN1CCC(O)(c2ccc(Cl)cc2)CC1)(c1ccccc1)c1ccccc1.Cl` the “scaled lipid accumulation score” value (library stock concentration: 9.7 mM) was 1.02 (active).
For `CN(C)C(=O)C(CCN1CCC(O)(c2ccc(Cl)cc2)CC1)(c1ccccc1)c1ccccc1.Cl` [Loperamide hydrochloride], the “scaled lipid accumulation score” value [2] was 1.46 (active).
In the case of `CCOC(=O)C1(c2ccccc2)CCN(CCC(C#N)(c2ccccc2)c2ccccc2)CC1`, the “scaled lipid accumulation score” value [2] is reported as no more than 0.
`O=C(N[C@H]1CN2CCC1CC2)c1cc2ccoc2cn1` was tested, and the “scaled lipid accumulation score” value [2] was no more than -0.055.
`Cl[C@H]1[C@H](Cl)[C@@H](Cl)[C@@H](Cl)[C@H](Cl)[C@H]1Cl` [Lindane] was tested, and the “scaled lipid accumulation score” value (library stock concentration: 6.9 mM) was no more than -0.001 and the “scaled lipid accumulation score” value [2] was no more than 0.
With `OC[C@@H](O)[C@H]1O[C@@H]2O[C@H](C(Cl)(Cl)Cl)O[C@@H]2[C@H]1O` the “scaled lipid accumulation score” value [2] was no more than 0.
`CN(C)NC(=O)CCC(=O)O` [Daminozide] was tested, and the “scaled lipid accumulation score” value (library stock concentration: 80 uM) was no more than 0, the “scaled lipid accumulation score” value (library stock concentration: 400 uM) was no more than 0 and the “scaled lipid accumulation score” value (library stock concentration: 2 mM) was no more than 0. The “scaled lipid accumulation score” value [2] was no more than 0.
`CC[C@@H](C(=O)[C@@H](C)[C@@H](O)[C@H](C)[C@@H]1O[C@@H]([C@@H](CC)C(=O)O)CC[C@@H]1C)[C@H]1O[C@]2(C=C[C@@H](O)[C@]3(CC[C@@](C)([C@H]4CC[C@](O)(CC)[C@H](C)O4)O3)O2)[C@H](C)C[C@@H]1C` [Salinomycin, sodium] was tested, and the “scaled lipid accumulation score” value [2] was 0.422.
For `Clc1ccc(C2=CCCC3CCC2N3)cn1` (stereo not given) [UB 165 fumarate], the “scaled lipid accumulation score” value [2] was 0.039.
For `NC1=NC(=O)C(c2ccccc2)O1` (stereo not given) [Pemoline], the “scaled lipid accumulation score” value [2] was no more than 0.
`C=C(C)[C@@H]1[C@H]2OC(=O)[C@@H]1[C@]1(O)C[C@H]3OC34C(=O)O[C@H]2[C@@]41C.CC(C)(O)[C@@H]1[C@H]2OC(=O)[C@@H]1[C@]1(O)C[C@H]3OC34C(=O)O[C@H]2[C@@]41C` (stereo not given in full) [Picrotoxin] was tested, and the “scaled lipid accumulation score” value [2] was no more than -0.055.
In the case of `O=C1C=C2C(=CCOC2O)O1` (stereo not given) [Patulin], the “scaled lipid accumulation score” value [2] is reported as 1.21 (active).
With `C[C@H](N)Cn1ccc2cc(F)c(Cl)cc21.O=C(O)/C=C/C(=O)O` [Ro 60-0175 fumarate] the “scaled lipid accumulation score” value [2] was 0.953 (active).
In the case of `O=C[C@H](Cl)[C@@H](O)[C@H](O)[C@H](O)CO` [2-Chloro-2-deoxy-D-glucose], the “scaled lipid accumulation score” value [2] is reported as no more than -0.07.
For `CCN1C[C@]2(COC)CC[C@H](O)[C@]34C1[C@@](O)([C@@H](OC)[C@H]23)[C@@]1(O)C[C@H](OC)[C@H]2C[C@@H]4[C@@H]1[C@H]2OC` [Delsoline], the “scaled lipid accumulation score” value was no more than 0.
`CN(N=O)c1ccc(O)c(O)c1` [Me-3,4-dephostatin] was tested, and the “scaled lipid accumulation score” value [2] was no more than -0.055.
In the case of `N=C(NCc1ccc(Cl)cc1)SCCCc1c[nH]cn1` [Clobenpropit], the “scaled lipid accumulation score” value [2] is reported as 0.903 (active).
In the case of `Br.Br.N=C(NCc1ccc(Cl)cc1)SCCCc1c[nH]cn1` [Clobenpropit dihydrobromide], the “scaled lipid accumulation score” value [2] is reported as 1.53 (active).
For `Clc1ccc(C2CC3CCC2N3)cn1` (stereo not given), the “scaled lipid accumulation score” value (library stock concentration: 24 mM) was no more than -0.012.
`C1=C2CCCN[C@H]2[C@@H]2C[C@H]1[C@H]1CCCCN1C2` [Aloperine] was tested, and the “scaled lipid accumulation score” value (library stock concentration: 3.33 mM) was 0.028 and the “scaled lipid accumulation score” value [2] was 0.068.
In the case of `COc1cc(C=Cc2ccc(OC)c(O)c2)cc(OC)c1`, the “scaled lipid accumulation score” value [1] is reported as 0.176.
In the case of `Clc1ccc(N2CC3CCC(C2)N3)nn1`, the “scaled lipid accumulation score” value [2] is reported as no more than -0.07.
For `C[N+]1(C)[C@@H]2CC(OC(=O)[C@H](CO)c3ccccc3)C[C@H]1[C@@H]1O[C@@H]12` (single isomer, unassigned; (-)) [(-)-Scopolamine methyl nitrate], the “scaled lipid accumulation score” value [2] was no more than 0.
With `CC(=O)O[C@H]1CC[C@@]2(C)C(=CC[C@@H]3[C@@H]2CC[C@]2(C)C(=O)CC[C@@H]32)C1` [Dehydroisoandosterone 3-acetate] the “scaled lipid accumulation score” value was no more than 0.
`CC(=O)O[C@H]1CC[C@@]2(C)C(=CC[C@@H]3[C@@H]2CC[C@]2(C)C(=O)CC[C@@H]32)C1` [Prasterone acetate] was tested, and the “scaled lipid accumulation score” value [2] was 0.103.
With `CCN(CC)CCO[C@H]1CC[C@@]2(C)C(=CC[C@@H]3[C@@H]2CC[C@]2(C)C(=O)CC[C@@H]32)C1.Cl` the “scaled lipid accumulation score” value [2] was 1.39 (active).
With `CCN(CC)CCO[C@H]1CC[C@@]2(C)C(=CC[C@@H]3[C@@H]2CC[C@]2(C)C(=O)CC[C@@H]32)C1` the “scaled lipid accumulation score” value [1] was 0.116.
`CC(C)NC(C)Cc1ccc(I)cc1` (stereo not given) [Iofetamine hydrochloride] was tested, and the “scaled lipid accumulation score” value [2] was 0.757.
For `COP(=S)(OC)Oc1ccc(SC)c(C)c1`, the “scaled lipid accumulation score” value [2] was no more than 0.
In the case of `CO[C@H](C)[C@](O)(C(=O)OCC1=CCN2CC[C@H](O)[C@@H]12)C(C)C` [Heliotrine], the “scaled lipid accumulation score” value is reported as no more than 0.
For `CO/C1=C\C(C)=C\[C@@H](C)[C@@H](O)[C@@H](C)C/C(C)=C/C=C/[C@H](OC)[C@@H]([C@@H](C)[C@@H](O)[C@H](C)[C@@]2(O)C[C@@H](O)[C@H](C)[C@@H](C(C)C)O2)OC1=O` [Bafilomycin A1], the “scaled lipid accumulation score” value (library stock concentration: 800 uM) was 1.08 (active).
